# Reference: PubChem BioAssay (NCI)
# Compounds without any hit were thinned out: in the full panel of roughly 79,000, 15% have a hit. Unmarked numbers belong to inactive results. Activity calls are given as the source filed them. Cut-off read from the data, not from the text of the source: active = growth inhibition above about 70%; inactive = the rest.
# Experiments:
# [1] = NCI Yeast Anticancer Drug Screen. Data for the rad50 strain (AID 155);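 note: 0% = growth of vehicle-only cultures of the same strain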; details: S. cerevisiae rad50 strain growth inhibition; at 50.0 µM; hits give high values
# Procedure, shortened: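 Growth of the mutant yeast was measured after compound exposure and referenced to vehicle-treated cultures.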
# [2] = NCI Yeast Anticancer Drug Screen. Data for the mec2-1 strain (AID 157); details: S. cerevisiae mec2-1 strain, at 50.0 µM, hits give high values
# Procedure, shortened: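 Readout is yeast growth inhibition, normalised to vehicle-treated controls, in the mec2-1 strain exposed to compound.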
# [3] = NCI Yeast Anticancer Drug Screen. Data for the sgs1 mgt1 strain (AID 161);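 note: 0% = growth of cultures given vehicle only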; details: S. cerevisiae sgs1 mgt1 strain, at 50.0 µM, hits give high values
# Procedure, shortened: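 Growth of a repair-deficient yeast mutant was monitored after compound treatment and expressed as inhibition relative to vehicle-treated cultures.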
# [4] = NCI Yeast Anticancer Drug Screen. Data for the cln2 rad14 strain (AID 165);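 note: 0% = growth equal to vehicle treated cultures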; details: S. cerevisiae cln2 rad14 strain, at 50.0 µM, hits give high values
# Procedure, shortened: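 Relative to vehicle controls, growth inhibition of compound-treated cln2 rad14 yeast was recorded.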
# [5] = NCI Yeast Anticancer Drug Screen. Data for the bub3 strain (AID 167); details: S. cerevisiae bub3 mutant strain, at 50.0 µM, hits give high values
# Procedure, shortened: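 Whole-cell yeast assay. The mutant strain was incubated with compounds, and growth inhibition was determined by comparison with vehicle-treated cells.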
# [6] = NCI Yeast Anticancer Drug Screen. Data for the mlh1 rad18 strain (AID 175); details: S. cerevisiae mlh1 rad18 strain growth inhibition; at 50.0 µM; hits give high values
# Procedure, shortened: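 Test agents were incubated with a yeast strain of defined genotype (DNA damage repair defect). Inhibition of growth was derived by comparison with vehicle-exposed cultures.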
SMILES,growth inhibition [1],growth inhibition [2],growth inhibition [3],growth inhibition [4],growth inhibition [5],growth inhibition [6]
CC1(C)C(=O)/C=C\C(=O)C(C)(C)C2=CC=C(O2)C(C)(C)C(=O)C(Br)C(Br)C(=O)C(C)(C)C2=CC=C1O2 (stereo not drawn),-20.4%,-18.1%,-68.5%,5.6%,-34.9%,-27.6%
CN(C=O)/C=C/c1cc(O)ccc1O,-0.95%,-0.8%,-1.6%,-4.1%,7.7%,5.4%
NC(Cc1ccc(OC(c2ccccc2)c2ccccc2)cc1)C(=O)O (stereo not drawn),6.45%,4.9%,0.75%,-10.7%,-13.6%,28.8%
C=CSC(=S)Sc1ccccc1,25.6%,28.4%,-1.15%,3.45%,19%,12.9%
CC(=O)Oc1c(Br)cc(C(=O)c2ccccc2C(=O)c2cc(Br)c(OC(C)=O)c(Br)c2)cc1Br,13.9%,25.5%,21.6%,-16.3%,11.9%,13.7%
CCCCCCCCC1CO1 (stereo not drawn),0.9%,3.55%,-10.8%,-19.5%,-3.95%,-6.85%
CC1=CC(C)(C)Nc2ccccc2N1,-7.1%,-4.85%,-8.8%,14.2%,-3%,1.45%
CN(C(=O)Sc1ccc([N+](=O)[O-])cc1)c1ccc([N+](=O)[O-])cc1,1.3%,15.2%,9.8%,4.05%,31.4%,21.3%
Cc1nc2c(c(=O)[nH]1)S/C(=C(/C#N)c1nc3ccccc3[nH]1)N2c1ccccc1,-39.8%,-29%,-42.4%,-22%,-40.8%,-47.9%
CCCCCCCCCCCc1noc2c1C(=O)C(O)CC2 (stereo not drawn),36.5%,-3.05%,-1.05%,40.4%,-69%,5.25%
CN(C)c1nc(N(C)C)c2cnn(C)c2n1,21.7%,3.7%,20.9%,-15.8%,-2.7%,-29.8%
CCC(O)C1CCCCN1 (stereo not drawn),-20.8%,-7%,-12.2%,-4.05%,-17.5%,-11.2%
O=C1c2c(nc3ccccc3c2-c2ccccc2)CN1Nc1ccccc1,-12%,-24.9%,-9.45%,5.65%,-37.7%,-19.4%
BrC1Cc2ccccc2C(Br)Cc2ccccc21 (stereo not drawn),-7.65%,-5.1%,-1.05%,-47.5%,4%,-9.6%
COC(=O)C(CC1=C(O)Nc2ccccc2N1)/C(=N/NC(N)=O)C(=O)Nc1ccccc1C (stereo not drawn),11.4%,9%,13.6%,-17.6%,-5.5%,-46.4%
NC(=O)NC(=O)CC1NC(=O)NC1=O (stereo not drawn),9.25%,12%,18.1%,12.1%,-4.1%,-16.4%
CN(CCO)CCC1COc2ccccc2O1 (stereo not drawn),2.1%,-29.6%,0.25%,12.1%,-1.05%,1.25%
O=C1C(Cl)=C(SCc2ccccc2)C(=O)c2ccccc21,17.8%,72.7% (active),48.2%,-11.3%,61.9%,42.9%
O=C(CN1C(=O)c2ccccc2C1=O)NCCO,-26.8%,-29.1%,-11.8%,-11.7%,-29.1%,-17.2%

SMILES,growth inhibition [1],growth inhibition [2],growth inhibition [3],growth inhibition [4],growth inhibition [5],growth inhibition [6]
N#CCCc1c(-c2ccccc2)nc(N)[nH]c1=O,2.35%,0.85%,2.75%,-38.4%,-14.6%,-9.75%
CC(=O)CCc1ccccc1,5.6%,-7.8%,-0.9%,-23%,-1.75%,1.9%
CN(Cc1ccccc1)C(=O)c1ccccc1C(=O)O,-9.2%,-2.85%,-4.75%,-15.9%,-4.95%,13.2%
CC(=O)Oc1ccc(/C=N\N(C)CN(C)/N=C/c2ccc(OC(C)=O)cc2)cc1,14%,-9.65%,31.6%,18.4%,1.65%,17.7%
CCN(CC)c1ccc(/C=N\NC(=S)N/N=C/c2ccc(N(CC)CC)cc2)cc1,-2.3%,0.85%,7.9%,33%,-0.95%,-1.1%
CN(C)c1ccc(/C=C(\NC(=O)c2ccccc2)C(=O)Nc2ccccc2C(=O)NCc2ccccc2)cc1,9.95%,11.7%,14.8%,12.3%,5.95%,30.7%
O=c1c2cc(Br)ccc2n(C2OC(CO)C(O)C(O)C2O)c(=S)n1-c1ccccc1 (stereo not drawn),30.6%,28.4%,31.7%,34.5%,50.5%,24.9%
Cc1cc(=O)oc2cc(OCc3ccccc3)cc(O)c12,22.8%,4.2%,21.8%,-3.3%,6.45%,12.8%
CCSc1cc2c(cc1O)CC[C@@H]1[C@@H]2CC[C@]2(C)[C@@H](O)CC[C@@H]12,-6.6%,-18.1%,-6.95%,-7.5%,22.4%,-27.6%
Cc1sc2ccnc(C)c2c1S(=O)(=O)O,5.3%,9.95%,-9.95%,-3.5%,15.2%,-12.4%
CC(O)CNc1ncnc2c1cnn2C (stereo not drawn),-4.1%,-24.9%,-10.2%,8.8%,-4.3%,12.8%
CC(O)(c1cccc(OCc2ccccc2)c1)c1ccccn1 (stereo not drawn),12.3%,0.05%,5.7%,-11.4%,-6.15%,-7.8%
CC(=O)OC1Cc2ccccc2C(OC(C)=O)Cc2ccccc21 (stereo not drawn),29.6%,7.4%,-1.25%,1.6%,18.4%,0.05%
Cc1cccc2nc(-c3ccccc3)ccc12,-3.5%,-11.6%,1.55%,5.6%,4.95%,4%
COc1ccc(Br)c(C=O)c1NC(C)=O,22.7%,11.4%,38.1%,-1.3%,-8.25%,-4.1%
COc1ccccc1/C=C(\C#N)C(=O)O,15.9%,-31.3%,-0.75%,8.6%,-6.65%,-17.9%
CN(C)Cc1ccc(O)c(CN(C)C)n1,-21.1%,-19.1%,-14.8%,-3.65%,-49.8%,-19.2%
Cn1c(=O)c2c(nc(Cl)n2Cc2ccccc2)n(C)c1=O,-39.8%,5.1%,-14.6%,23.6%,0.8%,21.4%
O=C(ON(Cc1ccccc1)Cc1ccccc1)c1ccccc1,-7.8%,1.95%,20.4%,-14.8%,28.1%,10.8%
